Assay results from ChEMBL document CHEMBL4513146, “CO-ADD screening of Karazin Kharkiv National University (Ukraine) compounds”.
Potency and affinity values are given separately.

system: Klebsiella pneumoniae; conditions: Concentration 32 ug.mL-1;; ASSAY_TEST Inhibition of Bacterial Growth; detection method Absorption (OD600); MEDIA CAMHB; plate type 384well; NBS; CORNING #3640; time 18 hr

Question: For `COc1cccc(-n2ccn3c(=O)n(Cc4ccc([N+](=O)[O-])cc4)nc3c2=O)c1`, which Inhibition is on record?
Answer: 8.52%

Question: For `COc1ccc(N(Cc2cccc(F)c2)S(=O)(=O)c2ccc3nncn3c2)cc1`, which Inhibition is on record?
Answer: 25.01%

Question: Which Inhibition does the source give for `O=C(Cn1nc2c(SC3CCCCC3)nccn2c1=O)N1CCN(c2ccc(F)cc2)CC1` here?
Answer: 10.98%

Question: Which Inhibition does the source give for `CCc1ccc(N(Cc2cccc(F)c2)S(=O)(=O)c2cccn3c(CC)nnc23)cc1` here?
Answer: 9.15%

Question: How did the Inhibition turn out when `COc1cccc(Oc2nccn3c(=O)n(CC(=O)Nc4ccc(OC)c(OC)c4)nc23)c1` was run?
Answer: 7.97%

Question: For `CCCc1nnc2c(=O)n(CC(=O)Nc3ccc(C#N)cc3)c3ccccc3n12`, which Inhibition is on record?
Answer: 0.24%

Question: With `Cc1ccc(-n2ccn3c(SCC(=O)Nc4ccc5c(c4)OCCO5)nnc3c2=O)cc1C` as the compound, how does the Inhibition read?
Answer: 9.68%

Question: For `O=c1c2sccc2n2c(=O)n(Cc3cccc(C(F)(F)F)c3)nc2n1Cc1cccs1`, which Inhibition is on record?
Answer: 15.22%

Question: How did the Inhibition turn out when `CCOC(=O)c1ccccc1NC(=O)Cn1nc2ccc(Sc3ccc(C)cc3)nn2c1=O` was run?
Answer: 14.69%

Question: With `COc1cccc(Sc2nc3ccccc3n3c(=O)n(CC(=O)Nc4ccccc4)nc23)c1` as the compound, how does the Inhibition read?
Answer: 3.34%

Question: With `O=C(Cn1nc2c3cc(-c4ccc(F)cc4)nn3ccn2c1=O)N1CCCc2ccccc21` as the compound, how does the Inhibition read?
Answer: 8.12%

Question: Which Inhibition does the source give for `Cc1ccc(NC(=O)Cn2nc3ccc(SC(C)C)nn3c2=O)c(Cl)c1` here?
Answer: 9.56%

Question: Which Inhibition does the source give for `O=C(CSc1nnc2c(=O)n(-c3cccc(F)c3)ccn12)Nc1ccc(Br)cc1` here?
Answer: 9.48%

Question: How did the Inhibition turn out when `CCOc1ccc(-n2ccn3c(SCC(=O)Nc4ccc(C)c(C)c4)nnc3c2=O)cc1` was run?
Answer: -8.39%

Question: For `O=C(Cn1nc2ccc(Sc3ccccc3)nn2c1=O)N1CCN(c2ccc(F)cc2)CC1`, which Inhibition is on record?
Answer: 5.94%

Question: How did the Inhibition turn out when `Cc1ccc(F)cc1NC(=O)CSc1nnc2ccc(C(=O)Nc3cccc(F)c3)cn12` was run?
Answer: 2.35%

Question: With `COc1ccc(NC(=O)Cn2nc3c(SC4CCCCC4)nccn3c2=O)cc1Cl` as the compound, how does the Inhibition read?
Answer: -2.37%

Question: For `CCc1ccccc1Sc1nccn2c(=O)n(CC(=O)Nc3cc(Cl)c(OC)cc3OC)nc12`, which Inhibition is on record?
Answer: -2.45%

Question: Which Inhibition does the source give for `Cc1ccc(Sc2nccn3c(=O)n(CC(=O)Nc4ccccc4C)nc23)c(C)c1` here?
Answer: 6.75%

Question: Which Inhibition does the source give for `Cc1cccc(C)c1NC(=O)Cn1nc2c(Sc3cccc(F)c3)nccn2c1=O` here?
Answer: 4.53%

Question: How did the Inhibition turn out when `COc1cccc(-n2ccn3c(SCC(=O)Nc4ccccc4F)nnc3c2=O)c1` was run?
Answer: 7.91%

Question: Which Inhibition does the source give for `COc1ccc(-c2cc3c4nn(CC(=O)Nc5cc(C)ccc5C)c(=O)n4ccn3n2)cc1` here?
Answer: 11.61%

Question: `COc1ccc(N2CCN(C(=O)Cn3nc4c(Oc5ccccc5)nccn4c3=O)CC2)cc1` was tested. Which Inhibition did it give?
Answer: 15.08%

Question: For `O=C(NCc1ccccc1)c1ccc2nn(CC(=O)N3CCN(c4ccccc4F)CC3)c(=O)n2c1`, which Inhibition is on record?
Answer: 7.35%

Question: Which Inhibition does the source give for `CCOc1ccc(-n2ccn3c(SCC(=O)c4ccccc4)nnc3c2=O)cc1` here?
Answer: 1.87%

Question: `CCc1cccc(NC(=O)Cn2nc3ccc(SC(C)C)nn3c2=O)c1` was tested. Which Inhibition did it give?
Answer: 7.23%

Question: Which Inhibition does the source give for `COc1cccc(-n2ccn3c(SCC(=O)c4c[nH]c5ccccc45)nnc3c2=O)c1` here?
Answer: 10.78%

Question: For `Cc1cc2nn(CC(=O)Nc3cc(F)ccc3F)c(=O)n2c(Nc2ccc(C)c(F)c2)n1`, which Inhibition is on record?
Answer: 8.03%

Question: `O=C(Cn1nc2nc(Nc3ccc(F)cc3)ccn2c1=O)Nc1cc(F)ccc1F` was tested. Which Inhibition did it give?
Answer: 11.06%

Question: `COc1ccc(C)cc1NC(=O)Cn1nc2ccc(SC(C)(C)C)nn2c1=O` was tested. Which Inhibition did it give?
Answer: 5.72%

Question: With `COC(=O)c1ccccc1NC(=O)Cn1nc2c3cc(-c4ccc(Cl)cc4)nn3ccn2c1=O` as the compound, how does the Inhibition read?
Answer: 3.97%

Question: `COc1ccc(-c2cc3c4nn(CC(=O)Nc5cccc(OC)c5)c(=O)n4ccn3n2)cc1` was tested. Which Inhibition did it give?
Answer: 10.26%

Question: How did the Inhibition turn out when `Cc1ccc(NC(=O)Cn2nc3c(N4CCOCC4)nc4ccccc4n3c2=O)cc1C` was run?
Answer: 11.25%

Question: How did the Inhibition turn out when `Cc1cccc(-c2nc(CSc3nc4ccccc4n4c(C)nnc34)c(C)o2)c1` was run?
Answer: 10.71%

Question: With `CCOC(=O)c1cccc(NC(=O)Cn2nc3c4cc(-c5ccc(C)c(C)c5)nn4ccn3c2=O)c1` as the compound, how does the Inhibition read?
Answer: -4.81%

Question: For `Cn1c(=O)c2ccc(C(=O)NC3CCCCC3)cc2n2c(=O)n(Cc3cccc(C(F)(F)F)c3)nc12`, which Inhibition is on record?
Answer: 16.04%

Question: Which Inhibition does the source give for `COc1cc(OC)c(NC(=O)Cn2nc3c4c5c(sc4ncn3c2=O)CC(C)CC5)cc1Cl` (stereo not given) here?
Answer: 11.66%

Question: Which Inhibition does the source give for `O=c1n(Cc2cccc(C(F)(F)F)c2)nc2ccc(S(=O)(=O)N3CCCC3)cn12` here?
Answer: 10.57%

Question: For `CSc1cccc(NC(=O)Cn2nc3c(Sc4ccc(C)cc4C)nccn3c2=O)c1`, which Inhibition is on record?
Answer: -1.53%

Question: Which Inhibition does the source give for `O=S(=O)(c1ccc2nncn2c1)N(Cc1cccc(F)c1)c1ccc2c(c1)OCCO2` here?
Answer: 10.4%

system: Candida albicans; conditions: Concentration 32 ug.mL-1; ASSAY_TEST Inhibition of Fungal Growth; detection method Absorption (OD530)

Question: How did the Inhibition turn out when `COc1cccc(-n2ccn3c(=O)n(Cc4ccc([N+](=O)[O-])cc4)nc3c2=O)c1` was run?
Answer: 4.1%

Question: `COc1ccc(N(Cc2cccc(F)c2)S(=O)(=O)c2ccc3nncn3c2)cc1` was tested. Which Inhibition did it give?
Answer: 3.57%

Question: With `O=C(Cn1nc2c(SC3CCCCC3)nccn2c1=O)N1CCN(c2ccc(F)cc2)CC1` as the compound, how does the Inhibition read?
Answer: 0.3%

Question: `CCc1ccc(N(Cc2cccc(F)c2)S(=O)(=O)c2cccn3c(CC)nnc23)cc1` was tested. Which Inhibition did it give?
Answer: 4.6%

Question: `COc1cccc(Oc2nccn3c(=O)n(CC(=O)Nc4ccc(OC)c(OC)c4)nc23)c1` was tested. Which Inhibition did it give?
Answer: 1.42%

Question: `CCCc1nnc2c(=O)n(CC(=O)Nc3ccc(C#N)cc3)c3ccccc3n12` was tested. Which Inhibition did it give?
Answer: 1.16%

Question: Which Inhibition does the source give for `Cc1ccc(-n2ccn3c(SCC(=O)Nc4ccc5c(c4)OCCO5)nnc3c2=O)cc1C` here?
Answer: 0.14%

Question: For `O=c1c2sccc2n2c(=O)n(Cc3cccc(C(F)(F)F)c3)nc2n1Cc1cccs1`, which Inhibition is on record?
Answer: 35.9%

Question: With `CCOC(=O)c1ccccc1NC(=O)Cn1nc2ccc(Sc3ccc(C)cc3)nn2c1=O` as the compound, how does the Inhibition read?
Answer: -1.17%

Question: For `COc1cccc(Sc2nc3ccccc3n3c(=O)n(CC(=O)Nc4ccccc4)nc23)c1`, which Inhibition is on record?
Answer: 1.24%

Question: Which Inhibition does the source give for `O=C(Cn1nc2c3cc(-c4ccc(F)cc4)nn3ccn2c1=O)N1CCCc2ccccc21` here?
Answer: 1.02%

Question: `Cc1ccc(NC(=O)Cn2nc3ccc(SC(C)C)nn3c2=O)c(Cl)c1` was tested. Which Inhibition did it give?
Answer: 10.62%

Question: Which Inhibition does the source give for `O=C(CSc1nnc2c(=O)n(-c3cccc(F)c3)ccn12)Nc1ccc(Br)cc1` here?
Answer: 6.65%

Question: With `CCOc1ccc(-n2ccn3c(SCC(=O)Nc4ccc(C)c(C)c4)nnc3c2=O)cc1` as the compound, how does the Inhibition read?
Answer: 2.77%

Question: `O=C(Cn1nc2ccc(Sc3ccccc3)nn2c1=O)N1CCN(c2ccc(F)cc2)CC1` was tested. Which Inhibition did it give?
Answer: 0.64%

Question: How did the Inhibition turn out when `Cc1ccc(F)cc1NC(=O)CSc1nnc2ccc(C(=O)Nc3cccc(F)c3)cn12` was run?
Answer: -0.79%

Question: How did the Inhibition turn out when `COc1ccc(NC(=O)Cn2nc3c(SC4CCCCC4)nccn3c2=O)cc1Cl` was run?
Answer: 10.68%

Question: With `CCc1ccccc1Sc1nccn2c(=O)n(CC(=O)Nc3cc(Cl)c(OC)cc3OC)nc12` as the compound, how does the Inhibition read?
Answer: 17.44%

Question: Which Inhibition does the source give for `Cc1ccc(Sc2nccn3c(=O)n(CC(=O)Nc4ccccc4C)nc23)c(C)c1` here?
Answer: 4.26%

Question: How did the Inhibition turn out when `Cc1cccc(C)c1NC(=O)Cn1nc2c(Sc3cccc(F)c3)nccn2c1=O` was run?
Answer: -1.35%

Question: With `COc1cccc(-n2ccn3c(SCC(=O)Nc4ccccc4F)nnc3c2=O)c1` as the compound, how does the Inhibition read?
Answer: 2.83%

Question: How did the Inhibition turn out when `COc1ccc(-c2cc3c4nn(CC(=O)Nc5cc(C)ccc5C)c(=O)n4ccn3n2)cc1` was run?
Answer: 0.97%

Question: `COc1ccc(N2CCN(C(=O)Cn3nc4c(Oc5ccccc5)nccn4c3=O)CC2)cc1` was tested. Which Inhibition did it give?
Answer: 1.75%

Question: For `O=C(NCc1ccccc1)c1ccc2nn(CC(=O)N3CCN(c4ccccc4F)CC3)c(=O)n2c1`, which Inhibition is on record?
Answer: 4.65%

Question: How did the Inhibition turn out when `CCOc1ccc(-n2ccn3c(SCC(=O)c4ccccc4)nnc3c2=O)cc1` was run?
Answer: 12.91%

Question: Which Inhibition does the source give for `CCc1cccc(NC(=O)Cn2nc3ccc(SC(C)C)nn3c2=O)c1` here?
Answer: 12.21%

Question: How did the Inhibition turn out when `COc1cccc(-n2ccn3c(SCC(=O)c4c[nH]c5ccccc45)nnc3c2=O)c1` was run?
Answer: 4.57%

Question: How did the Inhibition turn out when `Cc1cc2nn(CC(=O)Nc3cc(F)ccc3F)c(=O)n2c(Nc2ccc(C)c(F)c2)n1` was run?
Answer: 1.75%

Question: `O=C(Cn1nc2nc(Nc3ccc(F)cc3)ccn2c1=O)Nc1cc(F)ccc1F` was tested. Which Inhibition did it give?
Answer: 4.41%

Question: For `COc1ccc(C)cc1NC(=O)Cn1nc2ccc(SC(C)(C)C)nn2c1=O`, which Inhibition is on record?
Answer: 3.1%

Question: With `COC(=O)c1ccccc1NC(=O)Cn1nc2c3cc(-c4ccc(Cl)cc4)nn3ccn2c1=O` as the compound, how does the Inhibition read?
Answer: 0.23%

Question: Which Inhibition does the source give for `COc1ccc(-c2cc3c4nn(CC(=O)Nc5cccc(OC)c5)c(=O)n4ccn3n2)cc1` here?
Answer: 17.22%

Question: For `Cc1ccc(NC(=O)Cn2nc3c(N4CCOCC4)nc4ccccc4n3c2=O)cc1C`, which Inhibition is on record?
Answer: -0.6%

Question: Which Inhibition does the source give for `Cc1cccc(-c2nc(CSc3nc4ccccc4n4c(C)nnc34)c(C)o2)c1` here?
Answer: 3.22%

Question: `CCOC(=O)c1cccc(NC(=O)Cn2nc3c4cc(-c5ccc(C)c(C)c5)nn4ccn3c2=O)c1` was tested. Which Inhibition did it give?
Answer: 21.87%

Question: Which Inhibition does the source give for `Cn1c(=O)c2ccc(C(=O)NC3CCCCC3)cc2n2c(=O)n(Cc3cccc(C(F)(F)F)c3)nc12` here?
Answer: 1.42%

Question: For `COc1cc(OC)c(NC(=O)Cn2nc3c4c5c(sc4ncn3c2=O)CC(C)CC5)cc1Cl` (stereo not given), which Inhibition is on record?
Answer: 3.55%

Question: Which Inhibition does the source give for `O=c1n(Cc2cccc(C(F)(F)F)c2)nc2ccc(S(=O)(=O)N3CCCC3)cn12` here?
Answer: 0.2%

Question: How did the Inhibition turn out when `CSc1cccc(NC(=O)Cn2nc3c(Sc4ccc(C)cc4C)nccn3c2=O)c1` was run?
Answer: 2.24%

Question: With `O=S(=O)(c1ccc2nncn2c1)N(Cc1cccc(F)c1)c1ccc2c(c1)OCCO2` as the compound, how does the Inhibition read?
Answer: 1.26%
